The whole screen tested about 5,500 compounds, of which about 2,000 (36%) were called active. Another 18% or so got no clear call; they are omitted. Rule as the data show it: active = normalized growth mostly below about 0.91 (no sharp cut-off); inconclusive = no clear call, values can overlap the other calls; inactive = mostly above about 0.92. The list shows a part of the results.
Assay: chemical genetic growth profiling, strain panel (AID 1159580);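 also: tested at 20 µM; growth read once vehicle control cultures reached saturation at 30 °C; 1 = growth at the plate median or of vehicle wells; lower values mean less growth of the strain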
Conditions: growth OD

Measured: normalized growth

CC(=O)C1CCC2C3CCC4C[C@H](O)CCC4(C)C3C[C@H](O)C12C (some centres not stated)
inactive: S. cerevisiae deletion strains, locus YJL187C, strain SWE1, active compounds read low 0.965 | S. cerevisiae deletion strains, locus YJR066W, strain TOR1, active compounds read low 0.923 | S. cerevisiae deletion strains, locus YKL009W, strain mrt4, active compounds read low 1.02 | S. cerevisiae deletion strains, locus YKL068W, active compounds read low 0.992 | S. cerevisiae deletion strains, locus YKL085W, strain MDH1 (second series), active compounds read low 0.987 | S. cerevisiae deletion strains, locus YKL085W, strain MDH1, active compounds read low 0.987 | S. cerevisiae deletion strains, locus YKL160W, strain elf1, active compounds read low 0.964 | S. cerevisiae deletion strains, locus YKR001C, strain vps1, active compounds read low 1.04 | S. cerevisiae deletion strains, locus YKR026C, strain gcn3, active compounds read low 0.962 | S. cerevisiae deletion strains, locus YKR091W, strain srl3, active compounds read low 0.972 | S. cerevisiae deletion strains, locus YLL001W, strain dnm1, active compounds read low 0.98 | S. cerevisiae deletion strains, locus YLL026W, active compounds read low 0.968 | S. cerevisiae deletion strains, locus YLL041C, strain sdh2, active compounds read low 0.963 | S. cerevisiae deletion strains, locus YLR027C, strain aat2, active compounds read low 0.985 | S. cerevisiae deletion strains, locus YLR039C, strain RIC1, active compounds read low 1.21 | S. cerevisiae deletion strains, locus YLR058C, strain SHM2, active compounds read low 1.05 | S. cerevisiae deletion strains, locus YLR102C, strain apc9, active compounds read low 1.01 | S. cerevisiae deletion strains, locus YLR113W, strain HOG1, active compounds read low 1.12 | S. cerevisiae deletion strains, locus YLR221C, strain rsa3, active compounds read low 0.984 | S. cerevisiae deletion strains, locus YLR258W, strain gsy2, active compounds read low 0.962 | S. cerevisiae deletion strains, locus YLR262C, strain YPT6 (second series), active compounds read low 0.991 | S. cerevisiae deletion strains, locus YLR262C, strain YPT6, active compounds read low 1.19 | S. cerevisiae deletion strains, locus YLR268W, strain sec22, active compounds read low 1.02 | S. cerevisiae deletion strains, locus YLR320W, strain mms22, active compounds read low 0.99 | S. cerevisiae deletion strains, locus YLR330W, strain CHS5, active compounds read low 1.03 | S. cerevisiae deletion strains, locus YLR342W, strain FKS1, active compounds read low 0.977 | S. cerevisiae deletion strains, locus YLR357W, strain rsc2, active compounds read low 0.98 | S. cerevisiae deletion strains, locus YLR370C, strain arc18, active compounds read low 0.98 | S. cerevisiae deletion strains, locus YLR371W, strain rom2, active compounds read low 1.02 | S. cerevisiae deletion strains, locus YLR384C, strain iki3, active compounds read low 0.97 | S. cerevisiae deletion strains, locus YLR418C, strain cdc73, active compounds read low 1.07 | S. cerevisiae deletion strains, locus YML016C, strain PPZ1, active compounds read low 1.03 | S. cerevisiae deletion strains, locus YML032C, strain rad52, active compounds read low 1.01 | S. cerevisiae deletion strains, locus YML120C, strain ndi1, active compounds read low 1 | S. cerevisiae deletion strains, locus YML124C, strain tub3, active compounds read low 0.998 | S. cerevisiae deletion strains, locus YMR058W, strain fet3, active compounds read low 0.968 | S. cerevisiae deletion strains, locus YMR078C, strain ctf18, active compounds read low 0.989 | S. cerevisiae deletion strains, locus YMR125W, strain sto1, active compounds read low 0.943 | S. cerevisiae deletion strains, locus YMR129W, active compounds read low 0.973 | S. cerevisiae deletion strains, locus YMR205C, strain PFK2, active compounds read low 0.987 | S. cerevisiae deletion strains, locus YMR223W, strain ubp8, active compounds read low 1.03 | S. cerevisiae deletion strains, locus YMR231W, strain pep5, active compounds read low 0.978 | S. cerevisiae deletion strains, locus YMR307W, strain GAS1, active compounds read low 1.34 | S. cerevisiae deletion strains, locus YNL067W, strain RPL9B, active compounds read low 1.02 | S. cerevisiae deletion strains, locus YNL071W, strain lat1, active compounds read low 0.975 | S. cerevisiae deletion strains, locus YNL183C, strain NPR1, active compounds read low 0.956 | S. cerevisiae deletion strains, locus YNL209W, strain ssb2, active compounds read low 0.967 | S. cerevisiae deletion strains, locus YNL233W, strain BNI4, active compounds read low 1.07 | S. cerevisiae deletion strains, locus YNL248C, strain rpa49, active compounds read low 0.975 | S. cerevisiae deletion strains, locus YNL250W, strain rad50, active compounds read low 0.999 | S. cerevisiae deletion strains, locus YNL271C, strain bni1, active compounds read low 1.01 | S. cerevisiae deletion strains, locus YNL298W, strain CLA4, active compounds read low 1.01 | S. cerevisiae deletion strains, locus YNL307C, strain MCK1, active compounds read low 0.994 | S. cerevisiae deletion strains, locus YNL322C, strain KRE1 (second series), active compounds read low 0.979 | S. cerevisiae deletion strains, locus YNL322C, strain KRE1, active compounds read low 1.02 | S. cerevisiae deletion strains, locus YNR049C, strain mso1, active compounds read low 0.961 | S. cerevisiae deletion strains, locus YNR052C, strain pop2, active compounds read low 1 | S. cerevisiae deletion strains, locus YOL006C, strain TOP1, active compounds read low 1.37 | S. cerevisiae deletion strains, locus YOL012C, strain htz1 1.2 | S. cerevisiae deletion strains, locus YOL147C, strain pex11, active compounds read low 0.995 | S. cerevisiae deletion strains, locus YOR001W, strain rrp6, active compounds read low 0.961 | S. cerevisiae deletion strains, locus YOR061W, strain CKA2, active compounds read low 1.03 | S. cerevisiae deletion strains, locus YOR069W, strain VPS5, active compounds read low 1.02 | S. cerevisiae deletion strains, locus YOR070C, strain gyp1, active compounds read low 0.982 | S. cerevisiae deletion strains, locus YOR080W, strain dia2, active compounds read low 0.98 | S. cerevisiae deletion strains, locus YOR083W, strain WHI5, active compounds read low 0.958 | S. cerevisiae deletion strains, locus YOR106W, strain vam3, active compounds read low 0.913 | S. cerevisiae deletion strains, locus YOR136W, strain idh2, active compounds read low 1 | S. cerevisiae deletion strains, locus YOR144C, strain elg1, active compounds read low 0.996 | S. cerevisiae deletion strains, locus YOR184W, strain ser1, active compounds read low 1.02 | S. cerevisiae deletion strains, locus YOR231W, strain MKK1, active compounds read low 1.03 | S. cerevisiae deletion strains, locus YOR265W, strain rbl2, active compounds read low 0.993 | S. cerevisiae deletion strains, locus YOR270C, strain vph1, active compounds read low 0.964 | S. cerevisiae deletion strains, locus YOR290C, strain snf2, active compounds read low 0.934 | S. cerevisiae deletion strains, locus YOR316C, strain cot1, active compounds read low 1 | S. cerevisiae deletion strains, locus YPL051W, strain arl3, active compounds read low 1 | S. cerevisiae deletion strains, locus YPL078C, strain atp4, active compounds read low 0.945 | S. cerevisiae deletion strains, locus YPL106C, strain sse1, active compounds read low 0.964 | S. cerevisiae deletion strains, locus YPL240C, strain hsp82, active compounds read low 0.987 | S. cerevisiae deletion strains, locus YPL241C, strain CIN2, active compounds read low 1.02 | S. cerevisiae deletion strains, locus YPL256C, strain CLN2, active compounds read low 0.994 | S. cerevisiae deletion strains, locus YPR119W, strain clb2, active compounds read low 0.988 | S. cerevisiae deletion strains, locus YPR141C, strain kar3, active compounds read low 0.996 | S. cerevisiae deletion strains, locus YPR163C, strain tif3, active compounds read low 1 | S. cerevisiae deletion strains, locus YPR167C, strain met16, active compounds read low 1.01 | S. cerevisiae deletion strains, strain wtn01, active compounds read low 1.01 | S. cerevisiae strains, strain wild type, active compounds read low 1.07

Reference: PubChem BioAssay AID1159580 (chemical genetic matrix, 2015)
